Experimental findings from PubChem BioAssay (Tox21) are described below.

In assay [1] the target is Estrogen receptor beta (Homo sapiens) (UniProt Q92731). The assay is described as follows: qHTS assay to identify small molecule agonists of the estrogen receptor beta (ER-beta) signaling pathway (AID 1259377; active = well fitted activation curve with a large enough effect in the signal ratio in the repeat runs, not every such curve was filed as active; the % refers to the signal ratio; also: potency is read from the fitted curve at half-maximal effect). An outline of the steps: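 HEK293T ER-beta-UAS-bla; 2% charcoal-stripped FBS; cells pre-incubated 6 hr, compound 16 hr, 37C/5% CO2; LiveBLAzer B/G FRET substrate 2 h RT; fluorescence intensity read.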
In general terms: qHTS replaces the single test concentration by a dilution series.

Assay [2] shares this target. The assay can be described thus: qHTS assay to identify small molecule antagonists of the estrogen receptor beta (ER-beta) signaling pathway (AID 1259378; active = well fitted inhibition curve with a large enough effect in the signal ratio in the repeat runs, not every such curve was filed as active; the % refers to the signal ratio). An outline of the steps: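 Antagonist mode: compounds added to beta-lactamase reporter HEK293T ER-beta-UAS cells stimulated with E2 (1nM final), 16 hr at 37C. LiveBLAzer B/G FRET substrate, 2 hours room temperature, fluorescence read-out.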

Assay [3] in a line: qHTS assay to identify small molecule agonists of the androgen receptor (AR) signaling pathway in the presence of an antagonist - cell viability counter screen (AID 1259379). Also: nearly all actives have a fitted effect of over 25% in size. Also: potency is read from the fitted curve at half-maximal effect. An outline of the steps: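 MDA-kb2 human breast carcinoma cells (stable MMTV-luciferase, AR/GR responsive) were seeded 3,000 cells/well, pre-incubated 5 hr at 37C without CO2, then given 3.0uM nilutamide and compounds at 15 concentrations for 16 hr. Viability was read by CellTiter-Fluor fluorescence.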

The nature of assay [4]: qHTS assay to identify small molecule agonists of the estrogen receptor beta (ER-beta) signaling pathway - cell viability counter screen (AID 1259380). Also: nearly all actives have a fitted effect of over 30% in size. Summed up:
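ER-beta-UAS-bla HEK293T cells in medium with 2% charcoal-stripped FBS were preincubated 6 hr at 37C, dosed with compound in DMSO for 16 hr, then after the bla read, CellTiter-Glo was added for 30 min at room temperature; luminescence recorded.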

A short description of assay [5]: qHTS assay to identify small molecule antagonists of the estrogen receptor beta (ER-beta) signaling pathway - cell viability counter screen (AID 1259382).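 Also: HEK293T cells carrying ER-beta-UAS-bla reporter stimulated with estradiol; series mostly up to about 92 µM; nearly all actives have a fitted effect of over 55% in size.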 Summed up: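 ER-beta-UAS-bla HEK293T cells (2,000/well, 2% charcoal-stripped FBS) were pre-incubated 6 hr at 37C, then given compound plus 1nM final 17-beta-estradiol for 16 hr. Viability was read in the same wells by CellTiter-Glo luminescence after 30 min at room temperature.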

The target of assay [6] is Estrogen receptor (Homo sapiens) (UniProt P03372). The assay can be described thus: qHTS assay to identify small molecule agonists of the estrogen receptor alpha (ER-alpha) signaling pathway in the presence of an antagonist (AID 1259383; calls by dose curve; also: nearly all actives have a fitted effect of over 15% in size; also: potency is read from the fitted curve at half-maximal effect; as to activation: top concentration of the series differs between compounds). Summed up: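 VM7Luc4E2 cells (endogenous full-length ER-alpha, 4×ERE-luciferase) were precultured 5 days in phenol red-free medium with 10% charcoal-stripped FBS, given 10.0nM ICI-182,780 (final), then treated with compounds at 15 concentrations for 22hr at 37C; luminescence read with ONE-Glo.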

Assay [7] can be described thus: qHTS assay to identify small molecule agonists or antagonists of the thyroid stimulating hormone receptor (TSHR) signaling pathway - wild type cell line counter screen (AID 1259384; calls by dose curve). Summed up: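 Counter screen in untransfected Hek293: compounds (15-point titration, triplicate) plus phosphodiesterase inhibitor Ro20-1724 added after 18 h plating; 30 min RT. Intracellular cAMP via competitive d2/cryptate immunoassay, 1 h incubation.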

Assay [8] addresses Progesterone receptor (Homo sapiens) (UniProt P06401). The assay is described as follows: qHTS assay to identify small molecule agonists of the progesterone receptor (PR) signaling pathway (AID 1346784; calls by dose curve; also: nearly all actives have a fitted effect of over 30% in size; also: potency is read from the fitted curve at half-maximal effect). An outline of the steps: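 Beta-lactamase reporter read-out: after 16 hr compound treatment at 37C and a further 2 hr at room temperature with LiveBLAzer B/G FRET substrate, fluorescence was measured in PR-UAS-bla HEK 293T cells grown in 2% charcoal-stripped serum.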

For assay [9] the target is unchanged. The assay is described as follows: qHTS assay to identify small molecule antagonists of the progesterone receptor (PR) signaling pathway (AID 1346795; active = well fitted inhibition curve with a large enough effect in the signal ratio in the repeat runs, not every such curve was filed as active; the % refers to the signal ratio). Summed up: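 Read-out is fluorescence from the LiveBLAzer B/G FRET substrate, cleaved by a UAS-controlled beta-lactamase in PR-UAS-bla HEK293T cells after 16 hr exposure to compound plus 1 nM promegestone (final), followed by 2 hr at room temperature.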

Assay [10] in a line: qHTS assay to identify small molecule antagonists of the progesterone receptor (PR) signaling pathway - cell viability counter screen (AID 1346798).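 Also: HEK293T PR-UAS-bla cells stimulated with the agonist R5020; series mostly up to about 92 µM; nearly all actives have a fitted effect of over 50% in size.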 An outline of the steps:
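HEK293T PR-UAS-bla, 2% charcoal-stripped FBS; 4 hr pre-plate; cpd + R5020, 16 h 37C; LiveBLAzer read first; then CellTiter-Glo 30 min RT, luminescence.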

Assay [11] can be described thus: qHTS assay to identify small molecule antagonists of the TGF-beta/Smad signaling pathway - cell viability counter screen (AID 1346824). Also: nearly all actives have a fitted effect of over 50% in size. An outline of the steps:
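Cytotoxicity counter-screen run in the same wells as the beta-lactamase Smad reporter read: CellTiter-Glo luminescence after 30 min at room temperature. HEK 293T SBE-bla cells had 5 hr compound exposure at 37 C with TGF-beta1 (0.25 ng/mL stock).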

The nature of assay [12]: qHTS assay to identify small molecule agonists of the TGF-beta/Smad signaling pathway - cell viability counter screen (AID 1346829). Also: top concentration of the series differs between compounds; nearly all actives have a fitted effect of over 45% in size. Summed up: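 Luminescence from CellTiter-Glo, read after a 30 min room-temperature incubation, gives cell viability of SBE-bla HEK 293T cells treated 5 hr with compounds at 37 C.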
Assay [13] in a line: qHTS assay to identify small molecule agonists of the TGF-beta/Smad signaling pathway (AID 1346859; active = well fitted activation curve with a large enough effect in the signal ratio in the repeat runs, not every such curve was filed as active; the % refers to the signal ratio; also: series mostly up to about 77 µM). An outline of the steps:
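SBE-bla HEK 293T, 4,000 cells/well, plated o/n; cpd in DMSO, 5 hr, 37 C/5% CO2; B/G FRET substrate 2 hr RT; ex 405, em 460/530 nm.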

Assay [14] deals with Thyrotropin receptor (Homo sapiens) (UniProt P16473). The assay can be described thus: qHTS assay to identify small molecule antagonists of the thyroid stimulating hormone receptor (TSHR) signaling pathway (AID 1259385; calls by dose curve; also: nearly all actives have a fitted effect of over 20% in size; also: potency is read from the fitted curve at half-maximal effect). Summed up:
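Antagonist mode: compound-treated TSHR-expressing HEK293 cells were stimulated with 1.5 ng/mL TSH (final) in presence of Ro20-1724 for 30 min at RT. HTRF cAMP detection after 1 h; each compound tested at 15 concentrations, triplicate.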

The nature of assay [15]: qHTS assay to identify small molecule agonists of the estrogen receptor alpha (ER-alpha) signaling pathway in the presence of an antagonist - cell viability counter screen (AID 1259386).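 Also: series mostly up to about 92 µM; cells exposed to compounds for 22 h at 37 °C before the viability read; nearly all actives have a fitted effect of over 30% in size.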 Summed up: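 VM7Luc4E2 cells (endogenous full-length ER-alpha, 4×ERE-luciferase) were held 5 days in phenol red-free medium with 10% charcoal-stripped FBS, plated, then given 10.0nM ICI-182,780 and compounds at 15 concentrations for 22hr at 37C; viability read by CellTiter-Fluor fluorescence.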

Assay [16] addresses Thyrotropin-releasing hormone receptor (Homo sapiens) (UniProt P34981). The assay is described as follows: qHTS assay to identify small molecule antagonists of the thyrotropin-releasing hormone receptor (TRHR) signaling pathway (AID 1346877; active = well fitted inhibition curve with a large enough effect in the repeat runs, not every such curve was filed as active; also: series mostly up to about 51 µM). An outline of the steps:
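TRHR-expressing HEK293 cells were seeded, cultured 18 h at 37 °C, then loaded with calcium dye for 2 h. Compounds were pre-incubated 5 min at room temperature before 1 nM TRH (final) was added, and kinetic fluorescence was recorded for 3 min.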

For assay [17] the target is unchanged. The assay is described as follows: qHTS assay to identify small molecule agonists of the thyrotropin-releasing hormone receptor (TRHR) signaling pathway (AID 1346891; calls by dose curve; also: series mostly up to about 58 µM). An outline of the steps:
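Intracellular calcium rise, read as fluorescence every second for 3 min, served as the agonist signal in dye-loaded HEK293 cells expressing TRHR; each compound ran at 15 concentrations in triplicate.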

For assay [18], the target named is Androgen receptor (Homo sapiens) (UniProt P10275). The assay can be described thus: qHTS assay to identify small molecule agonists of the androgen receptor (AR) signaling pathway in the presence of an antagonist (AID 1259381; calls by dose curve; also: nearly all actives have a fitted effect of over 15% in size). An outline of the steps:
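MDA-kb2 human breast carcinoma cells carrying an MMTV-luciferase reporter (AR- and GR-responsive) were treated with compounds at 15 concentrations plus 3.0uM final nilutamide for 16hr at 37C without CO2; luminescence was read after ONE-Glo addition.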

Assay [19] is described as follows: Human pregnane X receptor (PXR) small molecule agonists, qHTS cell viability counter screen (AID 1346977). Also: nearly all actives have a fitted effect of over 50% in size. An outline of the steps: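 PXR-Luc HepG2, 2,000 cells/well, 5% charcoal-stripped FBS; 5hr settle; cpd 24hr, 37C/5% CO2; CellTiter-Fluor at 23hr, read 1hr later (fluorescence).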
Assay [20] can be described thus: qHTS assay to identify small molecule agonists of the progesterone receptor (PR) signaling pathway - cell viability counter screen (AID 1346799; calls by dose curve; also: nearly all actives have a fitted effect of over 45% in size). Summed up:
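Luminescence from CellTiter-Glo, added after the beta-lactamase FRET read in the same wells, gave cytotoxicity in PR-UAS-bla HEK293T cells treated with compounds for 16 hr at 37C.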

Where “and” joins values, the source holds several entries; their conditions need not be identical. Identical values can stand only once. Unmarked numbers belong to inactive results. Results filed as inconclusive are left out. Calls of active or inactive are those of the source. Unless noted, calls follow the shape of the dose curve; as a rule, active = well fitted curve in the direction sought with a large enough effect in the repeat runs; inconclusive = weak or mixed curves; inactive = no such curve, though single readings can be large; an effect the other way counts as inactive or inconclusive.

Chain of Androgen receptor (Homo sapiens) (P10275 whole entry, looked up): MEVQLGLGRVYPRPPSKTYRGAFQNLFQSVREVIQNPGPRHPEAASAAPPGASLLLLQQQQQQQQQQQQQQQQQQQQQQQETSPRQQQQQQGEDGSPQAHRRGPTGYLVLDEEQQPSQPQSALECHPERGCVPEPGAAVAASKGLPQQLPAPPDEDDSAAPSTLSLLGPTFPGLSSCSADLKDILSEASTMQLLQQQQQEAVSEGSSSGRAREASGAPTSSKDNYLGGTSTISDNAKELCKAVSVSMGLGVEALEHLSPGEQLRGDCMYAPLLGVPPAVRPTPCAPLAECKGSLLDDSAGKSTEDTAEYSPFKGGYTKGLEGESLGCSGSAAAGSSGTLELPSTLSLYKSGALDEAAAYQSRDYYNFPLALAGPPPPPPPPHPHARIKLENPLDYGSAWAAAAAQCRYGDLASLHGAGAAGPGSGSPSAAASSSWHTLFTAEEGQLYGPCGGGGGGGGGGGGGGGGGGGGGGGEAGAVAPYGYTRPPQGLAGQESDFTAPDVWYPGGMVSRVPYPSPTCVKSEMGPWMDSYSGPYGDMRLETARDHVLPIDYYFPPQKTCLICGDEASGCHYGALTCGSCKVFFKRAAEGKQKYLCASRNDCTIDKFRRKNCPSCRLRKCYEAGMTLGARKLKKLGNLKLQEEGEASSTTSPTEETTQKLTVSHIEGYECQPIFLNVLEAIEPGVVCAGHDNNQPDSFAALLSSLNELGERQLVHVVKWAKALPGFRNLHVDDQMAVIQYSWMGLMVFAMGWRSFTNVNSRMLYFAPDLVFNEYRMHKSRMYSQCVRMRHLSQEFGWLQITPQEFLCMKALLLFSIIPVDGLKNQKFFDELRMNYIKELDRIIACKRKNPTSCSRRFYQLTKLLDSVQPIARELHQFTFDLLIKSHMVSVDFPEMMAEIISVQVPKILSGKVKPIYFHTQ
Chain of Thyrotropin-releasing hormone receptor (Homo sapiens) (P34981 whole entry, looked up): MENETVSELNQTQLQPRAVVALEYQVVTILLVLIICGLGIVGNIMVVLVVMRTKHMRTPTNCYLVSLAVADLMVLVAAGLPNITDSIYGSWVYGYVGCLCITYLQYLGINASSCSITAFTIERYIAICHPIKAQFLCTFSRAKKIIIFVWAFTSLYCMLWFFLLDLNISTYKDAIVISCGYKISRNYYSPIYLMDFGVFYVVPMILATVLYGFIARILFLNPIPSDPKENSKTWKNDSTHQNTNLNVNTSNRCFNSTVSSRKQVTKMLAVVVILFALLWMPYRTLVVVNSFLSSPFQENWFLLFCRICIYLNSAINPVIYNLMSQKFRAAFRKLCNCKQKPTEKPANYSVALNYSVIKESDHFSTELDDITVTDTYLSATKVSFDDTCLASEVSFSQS
Chain of Thyrotropin receptor (Homo sapiens) (P16473 whole entry, looked up): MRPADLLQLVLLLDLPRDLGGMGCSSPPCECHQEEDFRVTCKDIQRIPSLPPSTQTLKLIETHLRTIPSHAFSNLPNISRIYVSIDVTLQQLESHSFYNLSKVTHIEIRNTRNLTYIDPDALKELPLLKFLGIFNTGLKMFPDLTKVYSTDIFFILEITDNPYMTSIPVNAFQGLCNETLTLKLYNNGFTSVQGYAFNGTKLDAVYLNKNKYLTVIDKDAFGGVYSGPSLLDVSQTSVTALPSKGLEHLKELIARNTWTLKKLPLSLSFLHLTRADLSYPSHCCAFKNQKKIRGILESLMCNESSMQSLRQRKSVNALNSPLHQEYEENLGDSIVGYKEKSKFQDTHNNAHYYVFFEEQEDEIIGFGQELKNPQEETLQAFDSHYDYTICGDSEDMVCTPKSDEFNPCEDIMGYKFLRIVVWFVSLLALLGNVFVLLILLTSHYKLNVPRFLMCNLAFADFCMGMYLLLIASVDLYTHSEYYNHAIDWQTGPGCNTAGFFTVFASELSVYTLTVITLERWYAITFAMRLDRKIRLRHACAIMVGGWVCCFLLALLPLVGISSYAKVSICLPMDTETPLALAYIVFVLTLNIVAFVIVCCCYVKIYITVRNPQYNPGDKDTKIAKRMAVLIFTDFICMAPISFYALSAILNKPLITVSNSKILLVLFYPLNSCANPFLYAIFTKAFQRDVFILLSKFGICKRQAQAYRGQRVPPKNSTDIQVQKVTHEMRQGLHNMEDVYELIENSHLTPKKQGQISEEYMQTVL
Chain of Progesterone receptor (Homo sapiens) (P06401 whole entry, looked up): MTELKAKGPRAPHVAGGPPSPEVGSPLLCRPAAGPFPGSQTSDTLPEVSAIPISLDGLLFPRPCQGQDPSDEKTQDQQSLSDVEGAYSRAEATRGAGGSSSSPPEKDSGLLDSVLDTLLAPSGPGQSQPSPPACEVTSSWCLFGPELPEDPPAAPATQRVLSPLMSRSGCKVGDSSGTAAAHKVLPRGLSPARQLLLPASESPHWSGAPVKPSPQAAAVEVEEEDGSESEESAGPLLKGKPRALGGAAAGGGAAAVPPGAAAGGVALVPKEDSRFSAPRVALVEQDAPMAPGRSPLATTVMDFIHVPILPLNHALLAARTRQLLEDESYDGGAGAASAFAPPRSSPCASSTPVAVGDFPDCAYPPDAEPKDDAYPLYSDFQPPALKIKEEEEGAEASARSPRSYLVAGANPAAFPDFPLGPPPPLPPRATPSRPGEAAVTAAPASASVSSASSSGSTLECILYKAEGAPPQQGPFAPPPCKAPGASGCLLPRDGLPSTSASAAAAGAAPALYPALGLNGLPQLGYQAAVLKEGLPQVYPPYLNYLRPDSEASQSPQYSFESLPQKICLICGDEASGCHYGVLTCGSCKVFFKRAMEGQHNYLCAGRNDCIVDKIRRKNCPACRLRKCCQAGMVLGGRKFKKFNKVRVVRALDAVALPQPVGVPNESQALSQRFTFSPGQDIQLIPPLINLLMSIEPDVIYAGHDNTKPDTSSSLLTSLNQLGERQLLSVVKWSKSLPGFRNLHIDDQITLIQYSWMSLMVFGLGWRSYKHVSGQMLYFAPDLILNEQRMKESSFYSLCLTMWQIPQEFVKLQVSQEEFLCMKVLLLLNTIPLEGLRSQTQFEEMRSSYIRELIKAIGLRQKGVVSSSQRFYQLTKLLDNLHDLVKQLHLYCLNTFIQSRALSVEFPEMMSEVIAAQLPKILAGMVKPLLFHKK
Chain of Estrogen receptor (Homo sapiens) (P03372 whole entry, looked up): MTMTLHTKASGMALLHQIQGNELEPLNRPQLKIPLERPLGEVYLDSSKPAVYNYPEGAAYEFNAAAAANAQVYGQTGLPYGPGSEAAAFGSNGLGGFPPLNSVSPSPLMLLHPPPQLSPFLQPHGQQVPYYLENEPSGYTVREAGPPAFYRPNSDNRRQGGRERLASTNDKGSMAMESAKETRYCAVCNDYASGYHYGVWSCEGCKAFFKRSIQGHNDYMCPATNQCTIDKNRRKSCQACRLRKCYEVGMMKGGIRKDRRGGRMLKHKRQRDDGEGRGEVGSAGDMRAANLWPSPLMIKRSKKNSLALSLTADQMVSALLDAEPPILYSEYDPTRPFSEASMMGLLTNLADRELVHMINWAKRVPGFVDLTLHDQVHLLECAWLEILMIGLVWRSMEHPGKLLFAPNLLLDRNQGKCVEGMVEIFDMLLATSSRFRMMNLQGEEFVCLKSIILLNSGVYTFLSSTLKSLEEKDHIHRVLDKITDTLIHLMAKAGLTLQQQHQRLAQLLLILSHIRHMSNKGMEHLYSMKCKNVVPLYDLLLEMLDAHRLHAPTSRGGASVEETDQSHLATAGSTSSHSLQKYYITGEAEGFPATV
Chain of Estrogen receptor beta (Homo sapiens) (Q92731 whole entry, looked up): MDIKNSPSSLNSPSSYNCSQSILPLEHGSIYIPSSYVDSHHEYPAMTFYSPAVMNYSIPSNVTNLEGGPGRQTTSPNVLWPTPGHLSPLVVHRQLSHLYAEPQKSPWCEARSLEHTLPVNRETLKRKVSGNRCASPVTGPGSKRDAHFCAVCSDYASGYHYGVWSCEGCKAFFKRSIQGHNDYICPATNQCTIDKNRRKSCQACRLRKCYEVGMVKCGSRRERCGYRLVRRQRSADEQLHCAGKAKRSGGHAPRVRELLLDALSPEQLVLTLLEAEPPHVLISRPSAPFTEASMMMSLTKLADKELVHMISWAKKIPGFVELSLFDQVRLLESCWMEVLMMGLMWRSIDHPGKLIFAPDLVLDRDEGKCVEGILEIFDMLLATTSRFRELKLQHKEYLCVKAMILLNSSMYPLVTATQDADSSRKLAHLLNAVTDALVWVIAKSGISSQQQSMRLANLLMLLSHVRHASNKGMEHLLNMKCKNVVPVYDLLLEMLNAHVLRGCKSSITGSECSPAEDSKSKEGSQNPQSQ

As for `[Cu+]`, the Potency entry in assay [1], in assay [2], in assay [3], in assay [4], in assay [5] and in assay [6] was “inactive” each time. Further, the Potency result in assay [8], in assay [9], in assay [10], in [11], in [12] and in assay [13] was “inactive” throughout. Besides, the call in [7] was inactive.
For the molecule `Oc1ccccc1O`, the Potency in [1] is 22 µM (active) and 24.3 µM (active). Moreover, the Potency result in [2], in [3], in assay [4], in assay [5], in assay [14] and in assay [15] was “inactive” each time. The Potency result in assay [8], in assay [11], in [12], in assay [13] and in assay [16] was “inactive” in each case. Further, the molecule was classed as inactive in [7] and in assay [17].
`CCCCC(CC)CN1CN(CC(CC)CCCC)CC(C)(N)C1` (stereo unspecified): the Potency result in [1], in [2], in assay [5], in assay [6], in assay [15] and in assay [8] was “inactive” in each case. Moreover, the Potency result in assay [9], in [10], in [11], in assay [12], in [13] and in [16] was “inactive” throughout. Moreover, the Potency result in [19] was “inactive”. Further, the Potency in [3] and in assay [14] was 21100 nM (active) in each case. In addition, the outcome in [18], in assay [7] and in assay [17] was inactive.
For the molecule `O[C@@H]([C@H](O)[C@H](O)CBr)[C@H](O)CBr`, the Potency entry in assay [1], in assay [2], in assay [3], in [4], in assay [5] and in assay [6] was “inactive” throughout. Also, the Potency result in assay [15], in assay [8], in [9], in assay [10], in assay [20] and in assay [11] was “inactive” each time. For the same molecule, the Potency entry in assay [12], in [13] and in [19] was “inactive” throughout. Further, the result in assay [7] was inactive.
In the case of `CC(=O)CC(=O)Nc1ccc(S(=O)(=O)O)cc1`, the Potency entry in assay [1], in assay [2], in [3], in [4], in assay [5] and in assay [6] was “inactive” each time. Moreover, the Potency entry in assay [14], in assay [15], in assay [8], in assay [9], in assay [10] and in assay [20] was “inactive” each time. The Potency result in assay [11], in [12], in assay [13], in [16] and in assay [19] was “inactive” in each case. For the same molecule, in assay [17], the outcome was inactive.
Turning to `C#C[C@]1(O)CC[C@H]2[C@@H]3[C@H](C)CC4=C(CCC(=O)C4)[C@H]3CC[C@@]21C`, the values for the Potency in [1], in [6] and in assay [8] were 188 nM (active), 84.1 nM (active) and 18.8 nM (active), respectively. In addition, the Potency result in [2], in assay [3], in assay [4], in [5], in [15] and in assay [11] was “inactive” throughout. Also, the Potency result in assay [12], in [13] and in assay [19] was “inactive” each time.
As for `CN(C)CCN1CCN(c2cccc(Cl)c2)C1=O`, the Potency entry in assay [1], in assay [2], in assay [3], in [4], in assay [5] and in [6] was “inactive” in each case. The Potency entry in assay [14], in [15], in assay [8], in assay [9], in [10] and in [11] was “inactive” each time. Also, the Potency result in assay [12], in [16] and in assay [19] was “inactive” each time. The outcome in [18], in assay [7] and in assay [17] was inactive.
Regarding `CC(=O)c1ccc(C(C)=O)cc1`, the Potency entry in assay [1], in assay [2], in assay [3], in assay [4], in [5] and in [14] was “inactive” throughout. The Potency entry in [8], in assay [9], in [20], in assay [11], in assay [12] and in assay [13] was “inactive” in each case. The Potency entry in assay [16] and in assay [19] was “inactive” in each case. Further, the outcome in [18], in assay [7] and in [17] was inactive.
